Bioassay records from PubChem BioAssay.
Cruzain inh noDet: qHTS Assay for Promiscuous and Specific Inhibitors of Cruzain (without detergent). purified cruzain, Z-FR-AMC fluorescence, no detergent. actives 2.3% (n = 200,000). Potency, µM, without a hit: max response, negative = inhibition, most hits filed as inhibitors;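 also: plate controls were enzyme without inhibitor for no effect and buffer without enzyme for full effect; nearly all actives have a fitted effect of over 40% in size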
Target sequence (P25779 123-467 limits assumed): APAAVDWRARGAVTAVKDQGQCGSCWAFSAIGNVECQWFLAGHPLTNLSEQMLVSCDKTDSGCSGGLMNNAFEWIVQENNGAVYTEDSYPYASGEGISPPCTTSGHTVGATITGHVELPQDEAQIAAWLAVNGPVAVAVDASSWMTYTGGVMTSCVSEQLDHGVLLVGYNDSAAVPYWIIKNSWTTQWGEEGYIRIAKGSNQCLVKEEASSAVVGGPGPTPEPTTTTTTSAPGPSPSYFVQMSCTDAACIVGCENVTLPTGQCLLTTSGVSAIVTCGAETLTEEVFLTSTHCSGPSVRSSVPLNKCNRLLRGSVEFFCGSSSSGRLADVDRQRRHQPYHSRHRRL
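Purified cruzain at 1.5 nM, pre-incubated 15 min with compound at room temperature in 100 mM sodium acetate pH 5.5, 5 mM DTT, 0.00005% Triton X-100. Reaction started with 2 uM Z-FR-AMC; AMC fluorescence increase over 60 s gives rate.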
Cruzain inh Det: qHTS Assay for Promiscuous and Specific Inhibitors of Cruzain (with detergent); Cruzipain (Trypanosoma cruzi), P25779; purified cruzain, Z-FR-AMC fluorescence, 0.01% Triton; actives 0.43% (n = 200,000); Potency, µM, for the others: max response, negative = inhibition, most hits filed as inhibitors;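 also: plate controls were neutral wells for no effect and buffer without enzyme for full effect; nearly all actives have a fitted effect of over 40% in size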
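15 min RT preincubation of 1.5 nM cruzain with compound, then 2 uM Z-FR-AMC added; kinetic AMC fluorescence, 60 s delta. Triton X-100 0.01%, pH 5.5.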
Numbers without * were called inactive; ? = inconclusive. A selection: hits, their analogues and other compounds. The true share with any hit is near 2.5%. Calls follow the shape of the dose curve; as a rule, active = well fitted curve in the direction sought with a large enough effect; inconclusive = small, poorly fitted or top-dose-only effect, or another doubt; inactive = no such curve, though single readings can be large; an effect the other way counts as inactive or inconclusive. Potency is read from the fitted curve at half-maximal effect.

SMILES | Cruzain inh noDet | Cruzain inh Det
Cc1sc(NC(=S)NC(=O)CCc2ccccc2)c(C(N)=O)c1C | 4µM* | 0%
NCCn1c(=O)c(CCc2ccccc2)nc2cncnc21 | -14% | 2%
COc1cc(/C=C/c2nc3cc(Cl)ccc3c(=O)n2-c2ccc(C)cc2C)cc(OC)c1OC | -2% | 0%
CN1CCc2nc(SCC(=O)Nc3ccc(OC(F)(F)F)cc3)c(C#N)c(-c3cccs3)c2C1 | ? | -5%
O=Cc1c2[nH]c3ccccc3c2cc2[nH]c3ccccc3c12 | 25µM* | 1%
CC(C)c1ccc(C(O)(C(=O)O)c2ccc(C(C)C)cc2)cc1 | 13% | -6%
COc1ccccc1CNC(=O)c1ccc2[nH]c(C)c(C)c2c1 | -13% | -5%
CC(C)Oc1ccc(CNC(=O)C2CCN(C(=O)N3CCOc4ccc(Cl)cc43)CC2)cc1 | ? | -2%
COc1cccc(NC(=O)CSc2nnc(COc3ccc(Cl)cc3)o2)c1 | ? | -5%
CCOC(=O)c1cc(C)n(CC2CCC(C(=O)Nc3cc(OC)cc(OC)c3)CC2)c1C (stereo unspecified) | -8% | -6%
COc1cc(/C=C/c2nc(C#N)c(NC3CCCCC3)o2)cc(OC)c1OC | ? | 33%
CC(C)=CCOc1ccc(/C=C/C(=O)c2ccc(OCC=C(C)C)cc2OCC(=O)O)cc1 | ? | 20µM*
O=c1c(=O)n(-c2ccc(F)c(F)c2)ccn1Cc1ccc(F)cc1Cl | 1% | -1%
CN(C)CCNC(=O)c1cc2c(=O)n(C)c3ccccc3c2n1C | ? | 25µM*
Nc1c(C(=O)NCCc2ccccc2)nnn1CC(=O)Nc1ccc(Cl)cc1 | 25µM* | -1%
CCOc1ccc(C(=O)/C=C/c2cn(CC(O)CN3CCc4ccccc43)c3ccccc23)cc1 (stereo unspecified) | 6.3µM* | -3%
CSc1nnc(-c2ccco2)c(-c2ccco2)n1 | 13µM* | 14µM*
N#Cc1ccc(CS(=O)(=O)c2nc3ccccc3s2)cc1 | 5% | 5%
CC1=C(C(=O)Nc2ccccc2)C(c2ccco2)C(C#N)=C(SCC(=O)OC(C)C)N1 (stereo unspecified) | -9% | -9%
Cc1c(Cl)cnc(NC(=O)COC(=O)c2cc3c(s2)CCC(C)C3)c1Cl (stereo unspecified) | ? | -1%
O=C1CCCCC(=O)N(c2ccccc2)c2ccccc21 | 6% | 4%
CCOC(=O)N1CCc2c(sc3c2c(=O)n(Cc2ccccc2)c(=O)n3Cc2ccccc2Cl)C1 | 5% | 0%
O=C(Oc1ccc(N(Cc2cccs2)C2=NS(=O)(=O)c3ccccc32)cc1)c1ccc(Cl)cc1 | 32µM* | -1%
COc1cccc(NC(=O)CCc2nc(-c3cc(OC)c(OC)c(OC)c3)no2)c1 | ? | -11%
O=C(COC(=O)/C=C/c1nc2ccccc2s1)Nc1cccc(Cl)c1Cl | 10µM* | -2%
SMILES | Cruzain inh noDet | Cruzain inh Det
O=C(NC(=S)Nc1nc(-c2ccc(Br)cc2)cs1)c1cccnc1 | 4µM* | 4%
CCc1cccc(C)c1NC(=O)c1cc(S(=O)(=O)N2CCCCCC2)cn1C | -5% | -1%
COc1ccccc1Nc1nc(-c2sc(NC(=O)c3ccco3)nc2C)cs1 | ? | -6%
CCOc1ccccc1Nc1nc(-c2sc(NC(=O)c3ccc([N+](=O)[O-])cc3)nc2C)cs1 | 6.3µM* | 1%
COc1ccccc1Nc1sc(C(=O)c2ccc3c(c2)OCO3)c(N)c1S(=O)(=O)c1ccccc1 | 7.9µM* | -3%
COc1cc(C2C(=O)N(C3CCCCC3)CC(=O)N2Cc2ccc(C)cc2)ccc1OC(C)C (stereo unspecified) | -7% | 1%
C[C@@H]1CC[C@@H]2N(C1)C[C@H]1[C@@](O)([C@H](O)C[C@]3(O)[C@H]4CC[C@H]5[C@]6(O)O[C@]4(C[C@]13O)[C@@]5(C)CC[C@@H]6O)[C@@]2(C)O | 3% | 0%
N#Cc1c(NC(=O)Cn2nc(C(F)(F)F)c3c2CCCC3)sc2c1CCC2 | 7.9µM* | 8%
O=S(=O)(Nc1nc2ccc(S(=O)(=O)N3CCCC3)cc2s1)c1ccc(F)cc1 | 16µM* | -9%
CCOc1ccc(CNC(=O)C2CCN(c3nnc(-n4c(C)ccc4C)s3)CC2)cc1 | 2% | -5%
CCc1ccc(Nc2sc(C(=O)c3ccccc3)c(N)c2S(C)(=O)=O)cc1 | -8% | -10%
CCN1C(=O)/C(=C/C=C2/Sc3ccc4ccccc4c3N2CCO)SC1=S | -21% | -3%
CSc1nnc2c(n1)OC=Nc1ccccc1-2 | -7% | -6%
CNC(=S)N/N=C/c1ccccc1Cl | -9% | -5%
CCOC(=O)c1cc(-c2ccccc2)n(-c2cccc(C(=O)Nc3cccc(SC)c3)c2)c1C | 10µM* | 1%
COc1ccc(N2CCN(c3oc(/C=C/c4cc(OC)c(OC)c(OC)c4)nc3C#N)CC2)cc1 | ? | 1%
CCn1c(=O)cc(OCC(=O)N2CCN(c3ccc(C)cc3)C(C)C2)c2ccccc21 (stereo unspecified) | 4% | 0%
NC1=C2NC=N[C@@H]2N(C/C=C\c2ccccc2)C=N1 | -3% | 2%
COc1ccc(-c2csc3c2[N+]2=CCC=C2C3=O)cc1 | -7% | -8%
O=C(C1=C[C@@H]2[C@H]3C(=O)N(c4ccccc4Cl)C(=O)[C@H]3[C@@H](C(=O)c3ccc(Cl)cc3)N2C=C1)c1ccccc1 | -24% | -8%
CCOC(=O)c1c(NC(=O)c2cc(-c3ccc(Cl)s3)nc3ccccc23)sc(C(N)=O)c1C | -7% | 1%
Cc1cc2oc(=O)cc(CN3CCOCC3)c2cc1C | -9% | 0%
CCOc1ccc(NCc2nc3ccccc3n2CCOc2ccc(C)cc2)cc1 | -9% | -9%
CCCCn1c2ccc(F)cc2c2nnc(SCCN3CCCCC3)nc21 | ? | 16µM*
COc1ccc(NC(=O)c2cc3c(=O)n(Cc4cccnc4)ccc3nc2C)c(OC)c1 | 2% | -2%
SMILES | Cruzain inh noDet | Cruzain inh Det
COc1ccc(OC)c(CNC(=O)c2ccc(-c3nc(CSc4ccccc4)c(C)o3)cc2)c1 | -28% | -5%
COc1nc(Oc2ccc(C(=O)O)cc2)nc(Oc2ccc(C(=O)O)cc2)n1 | -7% | 5%
COC(=O)c1c(NC(=O)COC(=O)[C@@H](NS(=O)(=O)c2ccc(C)cc2)C(C)C)sc2c1CCC2 | 16µM* | -6%
COCC(C)NC(C(=O)Nc1ccc(C)c(Cl)c1)c1ccccc1 (stereo unspecified) | -2% | 0%
CC1=NN(C(=O)c2ccncc2)C(=O)[C@@H]1N=Nc1ccc2ccccc2c1 | -5% | -3%
COc1ccc(NC(=O)Cn2c(=O)n(-c3ccc(Cl)cc3)c(=O)c3c(C)c(C(=O)N(C)C)sc32)cc1Cl | 4% | -1%
COc1ccc(-c2nc(-c3ccc(Br)o3)no2)cc1 | -21% | 6%
O=C(NCCS(=O)(=O)N1CCN(c2ccc(F)cc2)CC1)c1cccc(C(F)(F)F)c1 | -1% | -7%
Cc1ccc(NC(=O)CSc2cn(CC(=O)N3CCOCC3)c3ccccc23)cc1Cl | ? | -4%
